Values joined by “and” are separate entries in the source; they are usually repeats but may differ in a detail not shown here. Identical values can stand only once. Unmarked numbers belong to inactive results. Active and inactive are the calls of the source.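 The calls were made as follows, unless noted: active = binding below the plate cutoff, the plate median minus 3 SD, with a reading above zero; inconclusive = below the plate cutoff but reading exactly zero; inactive = the rest.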
System: not listed separately
Assay: cytosolic pH regulators acting via V-ATPase – S. cerevisiae, pHLuorin, HTS validation (AID 504600; in the data active = response above about 15%;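 also: plate controls were DMSO for no effect and reference compound for full effect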)
Settings: V-ATPase proton transport, at 10 µM, hits give high values

Compound	response
O=C(Cc1ccccc1[N+](=O)[O-])NCc1ccncc1	-1.46%
Cn1nc(-c2ccc(Cl)cc2)nc2c(=O)n(C)c(=O)nc1-2	59.4% (active)
O=C(O)CCCCCNC(=O)Nc1ccc2c(c1)OCCO2	-4.4%
COc1ccc(S(N)(=O)=O)cc1C(N)=O	-1.59%
Cc1occc(=O)c1O	-1.14%
C[C@]12CCC3C(CC=C4C[C@@H](O)CC[C@@]43C)C1CCC2[C@]1(C)CCC(=O)O1 (stereo partly drawn)	-0.48%
CC(=O)N(CCC1(c2ccc(C)cc2)CCOC(C(C)C)C1)Cc1ccco1 (stereo not drawn)	-0.03%
O=C(CCc1ccccc1)Nc1ccccc1C(F)(F)F	2.37%
CN(C)C(=O)Oc1cccc([N+](C)(C)C)c1	0% and -1.87%
CCOc1ccc(C(NC(C)=O)c2ccc(OC)c(OC)c2)cc1 (stereo not drawn)	-0.46%
COc1ccccc1N=CC1=C(O)CC(c2ccccc2)CC1=O (stereo not drawn)	4.13%
O=C1CC(c2ccc(O)cc2)Oc2cc(O)cc(O)c21 (stereo not drawn)	4.67%
O=C(NCCO)c1ccc(Cl)c(Cl)c1	0.22%
N/C(Cc1ccc(Cl)cc1Cl)=N\OC(=O)c1ccc(Br)o1	3.34%
CC1=NN(C(=O)c2ccc(Br)cc2)C(O)(c2ccccc2)C1 (stereo not drawn)	-3.1%
Clc1cc(-c2ccc(/C=N/n3cnnc3)o2)ccc1Br	3.36%
O=c1oc2c(CN3CCCCC3)c(O)ccc2c2c1CCCCC2	3.83%
Cc1ccc(-c2nnc(-c3ccc4c(c3)OCO4)o2)cc1	2.28%
CC1(C)CC(=O)c2cn3c(nc2C1)nc1ccccc13	3.76%
COc1ccc(C(=O)N2c3cc4c(cc3C(C)=CC2(C)C)OCO4)cc1	-0.49%

Compound	response
CCc1oc2ccccc2c1C(=O)c1cc(Br)c(O)c(Br)c1	15.2% (active)
Cc1oc2cc(O)cc(O)c2c(=O)c1-c1ccc2c(c1)OCCCO2	0.59%
CCCC(=O)Nc1ncnc2c1ncn2[C@@H]1O[C@@H]2COP(=O)(O)O[C@H]2[C@H]1OC(=O)CCC	1.56%
O=C(Cc1ccccc1)NCC(=O)OCC(=O)c1ccccc1Cl	3.49%
CC/C(=C(\c1ccc(O)cc1)c1ccc(OCCN(C)C)cc1)c1ccccc1	-1.39%
CC(C)(C)C(=O)Nc1cccc(OC(F)(F)C(F)Cl)c1 (stereo not drawn)	18.4% (active)
Cc1ccc(/C(=C\CN2CCCC2)c2ccccn2)cc1	0.97%
CC(C)(C)c1ccc(/C=C/C(=O)N2CCCCC2)cc1	-0.06%
Cn1c(=O)[nH]c(=O)c2c1nc(NCc1ccco1)n2CCCc1ccccc1	0.19%
CN(C)CCOC(=O)C(c1ccccc1)C1(O)CCCC1 (stereo not drawn)	0.51%
COc1ccccc1C(=O)Oc1ccc2c(c1)O/C(=C\c1ccncc1)C2=O	0.47%
CC(=O)CCCCn1c(=O)c2c(ncn2C)n(C)c1=O	0.63%
CS(=O)c1ccccc1O (stereo not drawn)	0.1%
COc1cccc(OCc2nnc(-c3cccs3)o2)c1	-2.54%
CCOC(=O)C(=O)N1CCN(c2ccccc2OC)CC1	-4.83%
COc1ccc(CCN2C(=O)CSC2c2ccc(OC)c(OC)c2)cc1OC (stereo not drawn)	-1.47%
CCCCCCCC(=O)OCC(O)CO (stereo not drawn)	4.53%
CN1CCN(C2=Nc3ccccc3Oc3ccc(Cl)cc32)CC1	0.86%
Cc1ccc(CN2CCN(CCCc3ccccc3)CC2CCO)cc1 (stereo not drawn)	-5.49%

System: anti-desmoglein-3 scFv antibody binding to human DSG3
Assay: blockers of pathogenic pemphigus antibody–desmoglein-3 binding – biochemical, validation compound set, bead-based, flow cytometry, pilot screen (AID 588368);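 also: signal is the median channel fluorescence of bead-bound GFP antibody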
Settings: Protein G beads, DSG3-Fc, scFv-GFP binding, at 10 µM, hits give low values

Compound	binding (% of control)
O=C(Cc1ccccc1[N+](=O)[O-])NCc1ccncc1	98.2%
Cn1nc(-c2ccc(Cl)cc2)nc2c(=O)n(C)c(=O)nc1-2	108%
O=C(O)CCCCCNC(=O)Nc1ccc2c(c1)OCCO2	108%
COc1ccc(S(N)(=O)=O)cc1C(N)=O	91.1%
Cc1occc(=O)c1O	98.1%
C[C@]12CCC3C(CC=C4C[C@@H](O)CC[C@@]43C)C1CCC2[C@]1(C)CCC(=O)O1 (stereo partly drawn)	103%
CC(=O)N(CCC1(c2ccc(C)cc2)CCOC(C(C)C)C1)Cc1ccco1 (stereo not drawn)	99.6%
O=C(CCc1ccccc1)Nc1ccccc1C(F)(F)F	100%
CN(C)C(=O)Oc1cccc([N+](C)(C)C)c1	106% and 97.8%
CCOc1ccc(C(NC(C)=O)c2ccc(OC)c(OC)c2)cc1 (stereo not drawn)	99.2%
COc1ccccc1N=CC1=C(O)CC(c2ccccc2)CC1=O (stereo not drawn)	103%
O=C1CC(c2ccc(O)cc2)Oc2cc(O)cc(O)c21 (stereo not drawn)	94.3%
O=C(NCCO)c1ccc(Cl)c(Cl)c1	104%
N/C(Cc1ccc(Cl)cc1Cl)=N\OC(=O)c1ccc(Br)o1	105%
CC1=NN(C(=O)c2ccc(Br)cc2)C(O)(c2ccccc2)C1 (stereo not drawn)	96.8%
Clc1cc(-c2ccc(/C=N/n3cnnc3)o2)ccc1Br	98.8%
O=c1oc2c(CN3CCCCC3)c(O)ccc2c2c1CCCCC2	96.4%
Cc1ccc(-c2nnc(-c3ccc4c(c3)OCO4)o2)cc1	99.9%
CC1(C)CC(=O)c2cn3c(nc2C1)nc1ccccc13	103%
COc1ccc(C(=O)N2c3cc4c(cc3C(C)=CC2(C)C)OCO4)cc1	96.1%

Compound	binding (% of control)
CCc1oc2ccccc2c1C(=O)c1cc(Br)c(O)c(Br)c1	102%
Cc1oc2cc(O)cc(O)c2c(=O)c1-c1ccc2c(c1)OCCCO2	101%
CCCC(=O)Nc1ncnc2c1ncn2[C@@H]1O[C@@H]2COP(=O)(O)O[C@H]2[C@H]1OC(=O)CCC	98.3%
O=C(Cc1ccccc1)NCC(=O)OCC(=O)c1ccccc1Cl	106%
CC/C(=C(\c1ccc(O)cc1)c1ccc(OCCN(C)C)cc1)c1ccccc1	112%
CC(C)(C)C(=O)Nc1cccc(OC(F)(F)C(F)Cl)c1 (stereo not drawn)	99.5%
Cc1ccc(/C(=C\CN2CCCC2)c2ccccn2)cc1	108%
CC(C)(C)c1ccc(/C=C/C(=O)N2CCCCC2)cc1	98.4%
Cn1c(=O)[nH]c(=O)c2c1nc(NCc1ccco1)n2CCCc1ccccc1	97.2%
CN(C)CCOC(=O)C(c1ccccc1)C1(O)CCCC1 (stereo not drawn)	103%
COc1ccccc1C(=O)Oc1ccc2c(c1)O/C(=C\c1ccncc1)C2=O	103%
CC(=O)CCCCn1c(=O)c2c(ncn2C)n(C)c1=O	95.5%
CS(=O)c1ccccc1O (stereo not drawn)	101%
COc1cccc(OCc2nnc(-c3cccs3)o2)c1	102%
CCOC(=O)C(=O)N1CCN(c2ccccc2OC)CC1	102%
COc1ccc(CCN2C(=O)CSC2c2ccc(OC)c(OC)c2)cc1OC (stereo not drawn)	100%
CCCCCCCC(=O)OCC(O)CO (stereo not drawn)	98.7%
CN1CCN(C2=Nc3ccccc3Oc3ccc(Cl)cc32)CC1	109%
Cc1ccc(CN2CCN(CCCc3ccccc3)CC2CCO)cc1 (stereo not drawn)	102%

Reference: PubChem BioAssay
